Six1-Eya2 inh – qHTS Assay for Inhibitors of the Six1/Eya2 Interaction | Homeobox protein SIX1 (Homo sapiens) + Protein phosphatase EYA2 (Homo sapiens), … | AlphaScreen GST-Six1/His-Eya2 binding, biochemical; hits give low values | activity change, % (test concentration not listed) | 360,000 compounds, 0.56% hits; in the data active = activity change below about -65%; inconclusive = mostly about -30% to -63%
Target sequence (O00167 whole entry, looked up): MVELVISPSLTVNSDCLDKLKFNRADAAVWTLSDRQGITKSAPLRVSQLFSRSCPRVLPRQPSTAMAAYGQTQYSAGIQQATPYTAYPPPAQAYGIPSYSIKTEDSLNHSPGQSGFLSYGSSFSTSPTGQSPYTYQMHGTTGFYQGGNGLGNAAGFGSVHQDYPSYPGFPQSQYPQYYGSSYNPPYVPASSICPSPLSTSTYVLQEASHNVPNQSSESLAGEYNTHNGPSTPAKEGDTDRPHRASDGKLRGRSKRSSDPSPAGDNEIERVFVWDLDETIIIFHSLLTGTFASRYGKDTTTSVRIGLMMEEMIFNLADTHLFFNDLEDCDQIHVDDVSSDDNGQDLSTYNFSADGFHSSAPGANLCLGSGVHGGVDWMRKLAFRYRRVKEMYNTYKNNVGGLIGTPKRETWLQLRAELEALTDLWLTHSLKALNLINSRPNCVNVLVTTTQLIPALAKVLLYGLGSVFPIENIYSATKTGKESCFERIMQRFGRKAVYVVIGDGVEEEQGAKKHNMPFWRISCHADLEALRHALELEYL
Target sequence (Q15475 whole entry, looked up): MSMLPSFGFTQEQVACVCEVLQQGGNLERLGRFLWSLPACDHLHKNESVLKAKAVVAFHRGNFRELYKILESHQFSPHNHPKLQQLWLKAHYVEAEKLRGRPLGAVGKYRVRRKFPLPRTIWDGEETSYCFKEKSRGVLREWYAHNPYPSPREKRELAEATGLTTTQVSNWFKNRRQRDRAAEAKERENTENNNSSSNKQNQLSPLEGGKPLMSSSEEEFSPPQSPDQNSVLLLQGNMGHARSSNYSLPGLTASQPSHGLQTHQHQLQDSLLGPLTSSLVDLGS
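AlphaScreen luminescence read after one hour at 37 °C in darkness. Pin-transferred compounds met GST-Six1 and His-Eya2 protein (5X stock 250 nM/500 nM) plus glutathione donor and Ni-chelate acceptor beads (5X, 50 ug/mL).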
JMJD2A Tudor – qHTS Assay for Inhibitors of JMJD2A-Tudor Domain | AID 504339, 2011 | Potency, µM (doses to about 114 µM), most hits filed as inhibitors | AlphaScreen JMJD2A-Tudor / H3K4me3 peptide binding | Lysine-specific demethylase 4A (Homo sapiens), O75164 | 390,000 compounds, 4.4% hits; note: nearly all actives have a fitted effect of over 50% in size
CtBP-E1A blk – qHTS Assay for Inhibitors of the CtBP/E1A Interaction | AlphaScreen GST-E1A/His-CtBP binding, 1536-well; hits give low values | activity change, % (no concentration beside the values) | 340,000 compounds, 0.49% hits; in the data active = activity change below about -65%; inconclusive = mostly about -30% to -63%
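AlphaScreen with 125 nM GST-E1A and 125 nM His-CtBP (5X stocks) in Tris pH 8.0, 300 mM NaCl, BSA, Tween 20, TCEP. Compounds preincubated 2 h at 37 deg C, then glutathione donor/nickel acceptor beads added for 1 h at 37 deg C in dark.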
G9a inh – qHTS Assay for Inhibitors of Histone Lysine Methyltransferase G9a. Histone-lysine N-methyltransferase EHMT2 (Homo sapiens), Q96KQ7. G9a H3K9 monomethylation, AlphaScreen, 2 h. Potency, µM (top dose mostly 102 µM), most hits filed as inhibitors. 350,000 compounds, 8.8% hits; note: nearly all actives have a fitted effect of over 75% in size
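Chemiluminescent proximity detection of H3K9 monomethylation, read after 10 min bead incubation in the dark. Reaction: 20 nM G9a, 500 nM biotin-H3K9 peptide, 20 uM SAM cofactor, 2 h, room temperature, following 15 min enzyme-compound preincubation.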
BAZ2B inh – qHTS Assay for Inhibitors of BAZ2B; AID 504333, 2011; AlphaScreen BAZ2B-H3K14Ac peptide displacement; 360,000 compounds, 4.4% hits; Potency, µM (top dose mostly 114 µM), hits mostly inhibitors; note: nearly all actives have a fitted effect of over 60% in size
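BAZ2B (50 nM) with biotin-H3(5-23)K14Ac peptide (50 nM) in PBS pH 7.4, 0.01% Tween-20, preformed 30 min, then compound 30 min at room temperature; top concentration 110uM. AlphaScreen streptavidin donor/nickel chelate acceptor beads (10 ug/mL final), 20 min dark, signal read.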
HP1b binding inh – HTS for Inhibitors of HP1-beta Chromodomain Interactions with Methylated Histone Tails. Chromobox protein homolog 1 (Homo sapiens), P83916. AlphaScreen HP1-beta / biotin-H3K9me3 peptide binding. Potency, µM (doses to about 114 µM), most hits filed as inhibitors. 390,000 compounds, 0.56% hits. AID 540317, 2011; note: nearly all actives have a fitted effect of over 70% in size
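HP1-beta protein (50 nM final) preincubated 30 min at room temperature with biotinylated H3(1-18)K9me3 peptide (50 nM) in PBS pH 7.4, 0.01% Tween-20, then compound added for 30 min. AlphaScreen streptavidin donor/nickel chelate acceptor beads (10 ug/mL final), 30 min dark, luminescence read.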
Large screens that a line does not name were inactive. Compounds with a hit are over-represented: about 10% of the library has one in this group of screens. Unless noted, calls come from the whole dose curve; as a rule, active = well fitted inhibition curve with a large enough effect; inconclusive = small, poorly fitted or top-dose-only effect; inactive = no such curve, though single readings can be large or run the other way.

Cc1cc(/C=C2\C(=N)N3N=C(S(C)(=O)=O)SC3=NC2=O)c(C)n1Cc1ccccc1	JMJD2A Tudor inconclusive, G9a inh 45µM
CCOc1cc(CNCCN2CCOCC2)ccc1OCc1ccccc1Cl	G9a inh 50µM
CN(C)c1oc(-c2ccc(OCc3ccccc3)cc2)nc1C#N	JMJD2A Tudor inconclusive, G9a inh 11µM, BAZ2B inh inconclusive, HP1b binding inh inconclusive
CCN(CC)CCOC(=O)c1ccc(NC(=O)Cn2ncc3c2-c2cc(C)ccc2OC3)cc1	none (no result: Six1-Eya2 inh, CtBP-E1A blk)
N#C/C(=C\c1cccs1)C(=O)Nc1ccccn1	G9a inh 56µM
Cc1nc(SCC(=O)Nc2ccccc2F)[nH]c(=O)c1Cc1ccccc1	none (no result: Six1-Eya2 inh, CtBP-E1A blk)
COC(=O)CNC(=O)C(Cc1c[nH]c2ccccc12)NC(=O)OC(C)(C)C (stereo unspecified)	none
COc1ccc2[nH]cc(CCNc3ncncc3-c3ccc4c(c3)OCO4)c2c1	none (no result: Six1-Eya2 inh, JMJD2A Tudor, CtBP-E1A blk, BAZ2B inh, HP1b binding inh)
COc1cc(C(c2sc3nc(C)nn3c2O)N2CCN(c3ccccc3)CC2)cc(OC)c1OC (stereo unspecified)	none
CCOc1cc(CNC(=O)c2ccc3c(c2)N(C)C(=O)C2CCCCN32)cc(OCC)c1OCC (stereo unspecified)	none (no result: Six1-Eya2 inh, CtBP-E1A blk)
O=C(c1ccco1)N1CCN(Cc2nc3cc(Cl)ccc3c(=O)[nH]2)CC1	JMJD2A Tudor 14.1µM
Cc1cccc(-c2nc3scc(CCNS(=O)(=O)c4ccc5c(c4)OCCO5)n3n2)c1	none (no result: Six1-Eya2 inh, CtBP-E1A blk)
COc1ccc(NC(=O)NC(C)(C(F)(F)F)C(F)(F)F)cc1	JMJD2A Tudor 15.8µM
COc1cc(NC(=O)c2ccccc2)c(OC)cc1NC(=O)CN1C(=O)NC2(CCCCC2)C1=O	G9a inh inconclusive, BAZ2B inh inconclusive
CCOC(=O)C1(C/C(C)=N/NC(N)=O)CC(C)OC1=O (stereo unspecified)	none
O=C(Nc1ccc(N2CCCCC2)c(Cl)c1)c1cccnc1	none
O=C(NCCN1CCCCCC1)C1CCC(CNS(=O)(=O)c2cccc3cccnc23)CC1 (stereo unspecified)	JMJD2A Tudor inconclusive, G9a inh 44.7µM
CCc1ccc(S(=O)(=O)N(C(C)=O)c2ccc3oc4c(c3c2)CCCC4)cc1	G9a inh inconclusive (no result: Six1-Eya2 inh, CtBP-E1A blk)
CCn1cc(C(=O)NCCc2ccc(Cl)cc2)c(=O)c2cc(S(=O)(=O)N3CCc4ccccc4C3)ccc21	none (no result: Six1-Eya2 inh, CtBP-E1A blk, BAZ2B inh)
C/C(=C\c1cccc(Cl)c1Cl)C(=O)c1c(C)cc(C)[nH]c1=O	none (no result: CtBP-E1A blk)
Cc1ccc(C(=O)O/N=C\c2ccc(N3CCOCC3)c([N+](=O)[O-])c2)cc1	HP1b binding inh inconclusive
O=C(NCCCN1CCOCC1)c1coc2ccccc2c1=O	none (no result: BAZ2B inh)
Cc1ccc(C(=O)CSc2nnc(-c3ccco3)n2CC2CCCO2)cc1 (stereo unspecified)	G9a inh 11µM
N#C/C(=C\c1cc(O)c(O)c(O)c1)C(N)=O	JMJD2A Tudor 3.55µM, HP1b binding inh inconclusive (no result: CtBP-E1A blk, G9a inh)
CCN1CCN(C(=O)c2cc(S(=O)(=O)Nc3ccc(S(C)(=O)=O)cc3)ccc2Cl)CC1	G9a inh 50.1µM
CCc1nnc(NC(=O)c2cc(C)nc3ccccc23)s1	G9a inh inconclusive
O=C(NC(=S)Nc1ccccc1[N+](=O)[O-])c1cncc(Br)c1	G9a inh 44.7µM (no result: CtBP-E1A blk)
CCCCCOc1ccc(/C(C)=N/NC2=NCCN2)cc1	none
O=C(/C=C/c1ccc(N2CCCCC2)c([N+](=O)[O-])c1)c1ccc(O)cc1	JMJD2A Tudor 28µM, BAZ2B inh 40µM, HP1b binding inh 35µM
CC(C)CC(NC(=O)c1cccs1)c1nnc(SCc2ccc(Cl)c(Cl)c2)n1C (stereo unspecified)	none

Source: PubChem (National Center for Advancing Translational Sciences (NCATS))
